According to PubChem BioAssay (EPA / NIEHS):
Where “and” joins values, the source holds several entries; their conditions need not be identical. Equal entries are not always repeated. Records with an inconclusive call do not appear. Calls of active or inactive are those of the source. Rule for the calls, unless noted: active = hit-call score of the fitted dose curve at least 0.9, where 1 is the maximum; inactive = score below 0.9.

Columns and labels:
[1] = read-out: Macrophage colony-stimulating factor (MCSF), CSF1 (gene 1435); assay: BSK_IMphg_MCSF: BioMAP Diversity Plus: IMphg Assay for Macrophage colony-stimulating factor (MCSF) Biomarker Activity (AID 2284293); settings: primary human endothelial cells with macrophages
How it was run: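 Co-culture of human venular endothelial cells and macrophages, 24 hours of chemical exposure. M-CSF quantified by ELISA, with parallel SRB total-protein staining for cytotoxicity; activity fitted relative to DMSO.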

[2] = read-out: Interleukin-10 (IL10), IL10 (gene 3586); assay: BSK_IMphg_IL10: BioMAP Diversity Plus: IMphg Assay for Interleukin-10 (IL10) Biomarker Activity (AID 2284294); settings: primary human endothelial cells with macrophages
How it was run: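 Human venular endothelial cells cocultured with macrophages, dosed 24 h; IL-10 measured by ELISA, activity relative to DMSO. Cytotoxicity assessed in parallel cultures by sulforhodamine B total-protein staining.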

[3] = BSK_IMphg_SRB.Mphg: Macrophage Viability Assessment in the BioMAP Diversity Plus: IMphg Assay (AID 2284295); settings: primary human endothelial cells with macrophages
How it was run: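 Venular endothelial cells co-cultured with macrophages, read 24 h after dosing. Total protein measured by 0.1% SRB staining after 10% TCA fixation, absorbance at 560 nm. Fitted in positive direction against DMSO baseline.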

[4] = tested on: TTR (gene 7276); assay: CCTE_GLTED_hTTR_0.5uM: CCTE's human Transthyretin (hTTR) Inhibition Assay, with 0.5uM TTR, Great Lakes Toxicology and Ecology Division (GLTED) Lab (AID 2284320)
How it was run: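 Cell-free displacement assay in which human TTR at 0.5 uM was incubated with test chemical for 2 h. Displacement of the ANSA probe was read by fluorescence at 380 nm excitation/475 nm emission. Loss of signal was fitted in the positive direction versus DMSO.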

[5] = CCTE_Padilla_ZF_Score.Craniofacial: CCTE's 144 Hour Post-fertilization zebrafish Assay Score for Craniofacial Malformation, Padilla Lab (AID 2284405)
How it was run: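 Wild-type zebrafish embryos (with chorions), one per well in 10% Hanks', were dosed at 6–8 hpf in sealed plates and kept at 26C. They were rinsed at 5 dpf. At 6 dpf two blinded assessors scored craniofacial malformations by brightfield stereomicroscopy.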

[6] = CCTE_Padilla_ZF_Score.Edema: CCTE's 144 Hour Post-fertilization zebrafish Assay Score for Edema Malformation, Padilla Lab (AID 2284406)
How it was run: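 Wild-type zebrafish embryos, one per well in Hanks' solution, dosed at 6-8 hpf, sealed and reared at 26C on a 14:10 h cycle; rinsed on 5 dpf. At 6 dpf, blinded assessors scored edema by stereomicroscopy.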

[7] = CCTE_Padilla_ZF_Score.Spine: CCTE's 144 Hour Post-fertilization zebrafish Assay Score for Spine Malformation, Padilla Lab (AID 2284407)
How it was run: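 Wild-type zebrafish embryos, one per well in Hanks' solution, dosed at 6–8 hpf in sealed plates at 26C, 14:10 h light:dark; rinsed at 5 dpf. Two blinded assessors scored spinal defects by stereomicroscopy at 6 dpf; fitted versus DMSO.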

[8] = CCTE_Padilla_ZF_Score.Swim_bladder: CCTE's 144 Hour Post-fertilization zebrafish Assay Score for Swim Bladder Malformation, Padilla Lab (AID 2284408)
How it was run: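 Wild-type zebrafish embryos, one per well in 10% Hanks', dosed at 6–8 hpf, sealed, reared at 26C and rinsed at 5 dpf. Blinded assessors scored uninflated swim bladder by stereomicroscopy at 6 dpf, relative to DMSO.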

[9] = CCTE_Padilla_ZF_Score.Position: CCTE's 144 Hour Post-fertilization zebrafish Assay Score for Position, Padilla Lab (AID 2284409)
How it was run: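 Wild-type zebrafish embryos (with chorions) exposed singly from 6–8 hpf in sealed wells of Hanks' solution at 26C, rinsed at 5 dpf. At 6 dpf, blinded assessors scored abnormal water-column position by brightfield stereomicroscopy, relative to DMSO.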

[10] = CCTE_Padilla_ZF_Score.Living: CCTE's 144 Hour Post-fertilization zebrafish Assay Score for Viability, Padilla Lab (AID 2284410);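 note: larval death at 6 dpf judged by absent heartbeat or coagulation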
How it was run: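 Wild-type zebrafish embryos were exposed singly from 6–8 hpf in sealed wells of Hanks' solution at 26C, then rinsed at 5 dpf. At 6 dpf, blinded assessors scored mortality (no heartbeat or coagulation) by stereomicroscopy, fitted against DMSO.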

[11] = CCTE_Padilla_ZF_Score.General: CCTE's 144 Hour Post-fertilization zebrafish Assay Score for General Malformation, Padilla Lab (AID 2284411)
How it was run: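 Wild-type zebrafish embryos were plated singly at 6-8 hpf in 10% Hanks' and exposed in sealed wells at 26C until rinsed on 5 dpf. At 6 dpf two blinded assessors scored mortality, hatching and malformations by stereomicroscopy; gain-of-signal versus DMSO.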

[12] = CCTE_Padilla_ZF_Score.Tail: CCTE's 144 Hour Post-fertilization zebrafish Assay Score for Tail Malformation, Padilla Lab (AID 2284414)
How it was run: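 Wild-type zebrafish embryos, one per well in 200 uL 10% Hanks', dosed at 6-8 hpf, sealed, and kept at 26 C on a 14:10 h light cycle. Chemical was rinsed out at 5 dpf. Blinded brightfield scoring of tail defects followed at 6 dpf.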

[13] = CCTE_Padilla_ZF_Score.Blood_pooling: CCTE's 144 Hour Post-fertilization zebrafish Assay Score for Blood Pooling, Padilla Lab (AID 2284415)
How it was run: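 Wild-type outbred zebrafish embryos, one per well in 10% Hanks', exposed from 6–8 hpf in sealed plates at 26C on 14:10 h light:dark, rinsed at 5 dpf. Blinded stereomicroscope scoring of blood pooling at 6 dpf; gain-of-signal versus DMSO.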

[14] = CCTE_Padilla_ZF_Score.Any: CCTE's 144 Hour Post-fertilization zebrafish Assay Score for Any Mortality or Malformation, Padilla Lab (AID 2284416)
How it was run: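 Wild-type zebrafish embryos with chorions, one per well in 10% Hanks' from 6–8 hpf, dosed in sealed plates at 26 C, 14:10 h light:dark; rinsed at 5 dpf; blinded scoring at 6 dpf for death or malformation, versus DMSO.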

[15] = molecular target: human RAR-related Orphan Receptor gamma (RORg), RORC (gene 6097) (UniProt P51449); assay: ATG_RORg_TRANS: Attagene TRANS-FACTORIAL HepG2 Assay for human RAR-related Orphan Receptor gamma (RORg) (AID 2283011; active = hit-call score of the fitted dose curve at least 0.9, where 1 is the maximum)
How it was run: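 Chimeric RORg-Gal4 transactivation in transfected HepG2; 24 h exposure; RT-PCR/capillary electrophoresis readout of reporter mRNA, DMSO baseline.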

[16] = TAMU_PeakParms_SingleDonor1434_Chronotropy: Texas A&M University (TAMU) 1.5-hr Human Induced Pluripotent Stem Cell (iPSC)-derived Cardiomyocytes Calcium (Ca+2) Flux Assay for Cardiotoxicity: Chronotropy (changes in peak frequency) (AID 2284217); settings: actives raise or lower the signal
How it was run: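 iPSC-CMs, donor 1434; 4 conc (0.2–100 uM), 0.5% v/v DMSO, 90 min, 37C/5% CO2; Ca2+ flux fluorescence → peak.freq.avg; peak.freq.avg = 0 dropped; bidirectional fit vs DMSO; EC05 POD.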

[17] = TAMU_PeakParms_SingleDonor1434_QT: Texas A&M University (TAMU) 1.5-hr Human Induced Pluripotent Stem Cell (iPSC)-derived Cardiomyocytes Calcium (Ca+2) Flux Assay for Cardiotoxicity: QT (decay-rise ratio) (AID 2284235; active = hit-call score of the fitted dose curve at least 0.9, where 1 is the maximum)
How it was run: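 iPSC-derived cardiomyocytes (single donor 1434) dosed at 0.2, 1, 10, 100 uM final in 0.5% DMSO, 90 min at 37C. Ca2+ flux fluorescence decay/rise ratio; EC05 (5% increase versus DMSO) as POD, excluding beat-arrest and severe-notch data.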

[18] = TAMU_PeakParms_SingleDonor1434_Asystole: Texas A&M University (TAMU) 1.5-hr Human Induced Pluripotent Stem Cell (iPSC)-derived Cardiomyocytes Calcium (Ca+2) Flux Assay for Cardiotoxicity: Asystole (quiescence of beating) (AID 2284328; active = hit-call score of the fitted dose curve at least 0.9, where 1 is the maximum)
How it was run: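 Human iPSC-derived cardiomyocytes (donor 1434) were exposed to 0.2, 1, 10 and 100 uM compound in 0.5% DMSO for 90 min at 37C. Ca2+-dye fluorescence gave average peak frequency; POD is EC95, a 95% beat-rate drop versus DMSO.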

[19] = molecular target: human Ephrin type-A Receptor 1 (EphA1), EPHA1 (gene 2041) (UniProt P21709); assay: NVS_ENZ_hEphA1: NovaScreen (NVS) Enzymatic Assay for human Ephrin type-A Receptor 1 (EphA1) (AID 2283158; active = hit-call score of the fitted dose curve at least 0.9, where 1 is the maximum;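 note: activity is signal loss versus DMSO meaning EphA1 kinase inhibition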)
How it was run: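 Here the EphA1 protein is recombinant and the substrate fluorescent, with electrophoretic separation before fluorescence detection at 1 hour. Signal loss against DMSO defines activity; plate controls included; follow-up concentration series reach 50 uM.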

[20] = molecular target: sheep Cyclooxygenase-1 (Cox1), PTGS1 (gene 443551) (UniProt P05979); assay: NVS_ENZ_oCOX1: NovaScreen (NVS) Enzymatic Assay for sheep Cyclooxygenase-1 (Cox1) (AID 2283239; active = hit-call score of the fitted dose curve at least 0.9, where 1 is the maximum;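 note: actives reduce cyclooxygenase activity so potencies are for inhibitors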)
How it was run: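 Tested in duplicate at 25 uM, then in concentration series if active, against seminal vesicle extract from sheep. Enzyme activity was measured colorimetrically at 0.66 hour and normalised to DMSO.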

Measured: AC50

Sequence of human RAR-related Orphan Receptor gamma (RORg), RORC (gene 6097) (P51449 whole entry, looked up, the tested form may be a part): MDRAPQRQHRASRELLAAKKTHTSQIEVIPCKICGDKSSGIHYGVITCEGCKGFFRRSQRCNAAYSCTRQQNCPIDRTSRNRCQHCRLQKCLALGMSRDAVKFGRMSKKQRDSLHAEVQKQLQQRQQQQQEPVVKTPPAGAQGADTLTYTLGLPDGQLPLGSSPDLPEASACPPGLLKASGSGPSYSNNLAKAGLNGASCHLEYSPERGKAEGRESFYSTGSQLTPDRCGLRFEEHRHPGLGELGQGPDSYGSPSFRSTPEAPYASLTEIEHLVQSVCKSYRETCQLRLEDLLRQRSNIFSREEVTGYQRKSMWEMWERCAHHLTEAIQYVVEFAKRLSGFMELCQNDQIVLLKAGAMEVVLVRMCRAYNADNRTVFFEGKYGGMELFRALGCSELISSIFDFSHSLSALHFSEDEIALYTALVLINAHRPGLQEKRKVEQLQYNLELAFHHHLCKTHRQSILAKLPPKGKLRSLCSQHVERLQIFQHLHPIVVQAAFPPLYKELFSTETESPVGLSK
Sequence of human Ephrin type-A Receptor 1 (EphA1), EPHA1 (gene 2041) (P21709 whole entry, looked up): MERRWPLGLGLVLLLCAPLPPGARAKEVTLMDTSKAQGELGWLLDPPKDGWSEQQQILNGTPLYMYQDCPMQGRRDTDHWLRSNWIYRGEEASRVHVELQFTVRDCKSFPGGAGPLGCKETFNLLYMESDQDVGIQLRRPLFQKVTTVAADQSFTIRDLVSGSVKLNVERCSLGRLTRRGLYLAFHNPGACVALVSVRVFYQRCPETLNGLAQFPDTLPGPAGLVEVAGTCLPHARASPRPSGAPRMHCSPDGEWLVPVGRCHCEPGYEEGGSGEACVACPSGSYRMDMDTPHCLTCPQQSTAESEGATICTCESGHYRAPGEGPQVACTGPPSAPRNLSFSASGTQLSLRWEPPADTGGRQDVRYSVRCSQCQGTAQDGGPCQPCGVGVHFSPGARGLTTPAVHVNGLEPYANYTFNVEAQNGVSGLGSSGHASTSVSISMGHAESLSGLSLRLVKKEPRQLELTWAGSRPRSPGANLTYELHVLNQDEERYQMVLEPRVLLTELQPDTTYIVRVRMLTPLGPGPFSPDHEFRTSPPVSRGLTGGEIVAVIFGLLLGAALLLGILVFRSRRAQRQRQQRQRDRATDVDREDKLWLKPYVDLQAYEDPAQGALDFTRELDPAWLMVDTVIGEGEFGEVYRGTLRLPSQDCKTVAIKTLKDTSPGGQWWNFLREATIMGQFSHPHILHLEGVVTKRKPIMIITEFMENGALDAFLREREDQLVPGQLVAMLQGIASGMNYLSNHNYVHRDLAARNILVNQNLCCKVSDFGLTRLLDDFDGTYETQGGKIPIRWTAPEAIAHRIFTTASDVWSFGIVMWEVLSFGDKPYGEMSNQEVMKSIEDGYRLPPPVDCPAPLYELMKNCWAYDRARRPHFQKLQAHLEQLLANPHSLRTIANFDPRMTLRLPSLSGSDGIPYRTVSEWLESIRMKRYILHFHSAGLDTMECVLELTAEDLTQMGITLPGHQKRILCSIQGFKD
Sequence of sheep Cyclooxygenase-1 (Cox1), PTGS1 (gene 443551) (P05979 whole entry, looked up): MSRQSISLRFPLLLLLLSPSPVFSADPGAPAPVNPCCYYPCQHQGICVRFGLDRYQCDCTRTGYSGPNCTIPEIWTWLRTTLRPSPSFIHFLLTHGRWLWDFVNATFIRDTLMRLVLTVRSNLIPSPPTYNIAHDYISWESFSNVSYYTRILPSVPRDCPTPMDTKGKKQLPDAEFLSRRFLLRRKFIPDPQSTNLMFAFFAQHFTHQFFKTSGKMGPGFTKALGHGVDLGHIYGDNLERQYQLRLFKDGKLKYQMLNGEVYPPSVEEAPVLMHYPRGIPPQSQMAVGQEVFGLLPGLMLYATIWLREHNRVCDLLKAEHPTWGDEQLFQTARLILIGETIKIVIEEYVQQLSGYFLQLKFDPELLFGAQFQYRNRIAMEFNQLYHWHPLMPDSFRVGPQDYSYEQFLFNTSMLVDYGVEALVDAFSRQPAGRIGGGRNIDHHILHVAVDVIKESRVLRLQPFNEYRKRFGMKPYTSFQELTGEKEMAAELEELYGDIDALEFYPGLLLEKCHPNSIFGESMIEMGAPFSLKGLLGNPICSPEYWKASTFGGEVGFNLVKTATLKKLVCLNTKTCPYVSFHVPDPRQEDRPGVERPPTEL

OC(C(F)(F)F)(C(F)(F)F)C(O)(C(F)(F)F)C(F)(F)F
active: [1] 20 µM and 8.19 µM | [2] 23.6 µM and 21.1 µM | [3] 41.5 µM and 37.7 µM | [4] 11000 nM | [5] 2570 nM | [6] 2660 nM | [8] 2660 nM | [10] 11800 nM | [11] 1180 nM | [14] 2210 nM
inactive: [7] | [9] | [12] | [13]

C=CN1CCCCCC1=O
inactive: [15]

Nc1nc(N)c2nc(-c3ccccc3)c(N)nc2n1
inactive: [16] | [17] | [18]

C[N+](C)(C)CC(=O)[O-]
inactive: [19] | [20]
